Experimental data taken from ChEMBL document CHEMBL3988442, “University of Dundee, Small-Polar-MMV Screening Library” (2021).
For some assays here: Results with a measured potency or affinity are listed apart.

Columns and labels:
Parameters in all cases: scale not given: direction of the effect not stated beside the values
[1] = target: Protein translocase subunit SecA (Escherichia coli (strain K12)) (UniProt P10408); experiment: Assay to Identify E. coli SecA ATPase Inhibitors; format: functional; settings: 30 µM
[2] = target: T1, Ubiquitin-activating enzyme e1, putative (Leishmania donovani (strain BPK282A1)) (UniProt E9BSI1); experiment: Leishmania donovani Ubiquitin Activating Enzyme (LdE1); format: functional; settings: 30 µM
T1 sequence (whole entry): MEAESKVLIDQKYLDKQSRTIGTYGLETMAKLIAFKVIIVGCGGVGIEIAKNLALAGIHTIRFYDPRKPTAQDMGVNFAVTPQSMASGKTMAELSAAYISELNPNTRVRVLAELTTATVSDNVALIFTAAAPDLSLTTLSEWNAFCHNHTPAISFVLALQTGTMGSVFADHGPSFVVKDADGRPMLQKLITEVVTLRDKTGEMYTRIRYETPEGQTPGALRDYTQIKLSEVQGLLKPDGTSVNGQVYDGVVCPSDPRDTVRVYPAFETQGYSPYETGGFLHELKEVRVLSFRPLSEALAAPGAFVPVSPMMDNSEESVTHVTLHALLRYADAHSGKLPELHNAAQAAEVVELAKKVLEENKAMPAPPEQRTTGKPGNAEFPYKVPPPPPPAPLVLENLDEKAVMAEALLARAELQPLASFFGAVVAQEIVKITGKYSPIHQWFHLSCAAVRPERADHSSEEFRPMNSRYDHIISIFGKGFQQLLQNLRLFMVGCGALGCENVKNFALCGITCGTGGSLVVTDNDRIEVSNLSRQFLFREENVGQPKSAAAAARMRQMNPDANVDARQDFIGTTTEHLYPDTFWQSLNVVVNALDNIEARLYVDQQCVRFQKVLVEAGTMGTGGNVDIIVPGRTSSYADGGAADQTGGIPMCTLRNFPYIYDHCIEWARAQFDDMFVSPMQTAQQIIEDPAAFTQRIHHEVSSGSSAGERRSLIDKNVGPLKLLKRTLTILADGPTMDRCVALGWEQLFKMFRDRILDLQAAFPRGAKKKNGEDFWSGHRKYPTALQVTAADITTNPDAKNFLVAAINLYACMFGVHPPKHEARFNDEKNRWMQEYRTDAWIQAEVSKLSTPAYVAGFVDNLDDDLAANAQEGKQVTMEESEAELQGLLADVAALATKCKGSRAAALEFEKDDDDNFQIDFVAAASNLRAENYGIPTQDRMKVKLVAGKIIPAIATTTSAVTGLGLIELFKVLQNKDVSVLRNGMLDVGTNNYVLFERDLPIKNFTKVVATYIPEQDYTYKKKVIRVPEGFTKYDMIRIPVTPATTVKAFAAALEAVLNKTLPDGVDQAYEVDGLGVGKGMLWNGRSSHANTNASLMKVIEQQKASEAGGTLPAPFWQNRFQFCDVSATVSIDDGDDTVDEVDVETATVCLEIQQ

[3] = target: AMP-activated protein kinase, AMPK (Homo sapiens) (UniProt P54646+O43741+P54619+Q9UGJ0+Q9Y478+Q13131+Q9UGI9); experiment: AMP-dependent Kinase enzyme assay. An in vitro enzyme assay that detects ADP turnover that is directly proportional to AMPK activity. This uses naive AMPK that is activated during the assay with MK-8722; format: functional; settings: 30 µM
[4] = target: Sialic acid-binding Ig-like lectin 9 (Homo sapiens) (UniProt Q9Y336); experiment: Hs-Siglec9 ALPHAscreen SOP 20170721; settings: 10 µM
Trypanosoma cruzi = experiment: Trypanosoma cruzi phosphomannomutase and mannose-1-phosphate guanylyltransferase assay; format: functional; settings: 10 µM
[5] = target: T2, Arginase-2, mitochondrial (Homo sapiens) (UniProt P78540); experiment: in vitro enzyme assay to detect the production of urea directly proportional to the activity of Arginase II; format: functional; settings: 33.3 µM; note: in the data most compounds retested in dose-response had high values
T2 sequence (whole entry): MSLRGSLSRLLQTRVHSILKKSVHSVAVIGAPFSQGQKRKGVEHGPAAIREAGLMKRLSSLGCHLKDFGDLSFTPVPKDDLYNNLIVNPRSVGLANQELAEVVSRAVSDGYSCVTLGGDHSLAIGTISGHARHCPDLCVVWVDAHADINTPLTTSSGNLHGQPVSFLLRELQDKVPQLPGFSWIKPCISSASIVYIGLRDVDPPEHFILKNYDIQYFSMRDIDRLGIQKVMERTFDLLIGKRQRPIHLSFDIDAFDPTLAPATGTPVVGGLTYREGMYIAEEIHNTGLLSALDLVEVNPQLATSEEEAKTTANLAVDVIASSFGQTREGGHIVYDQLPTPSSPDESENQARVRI

[6] = target: T3, Proteasome subunit beta (Trypanosoma cruzi) (UniProt O96673); experiment: Trypanosoma cruzi proteasome chymotrypsin-like activity (TcProtChymo) assay.; note: in the data most compounds retested in dose-response had high values; format: functional; settings: 9.37 µM
T3 sequence (whole entry): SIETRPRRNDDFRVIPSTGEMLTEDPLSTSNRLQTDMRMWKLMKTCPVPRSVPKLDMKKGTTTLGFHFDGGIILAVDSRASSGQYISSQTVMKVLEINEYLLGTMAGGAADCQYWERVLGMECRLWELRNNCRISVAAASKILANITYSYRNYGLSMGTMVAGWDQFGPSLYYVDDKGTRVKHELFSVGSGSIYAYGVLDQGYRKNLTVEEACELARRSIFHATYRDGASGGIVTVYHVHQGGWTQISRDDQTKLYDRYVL

Homo sapiens = species on record: Homo sapiens; experiment: To identify inhibition of the IFN signalling (Jak-Stat) pathway via expression of an eGFP reporter gene under the control of an IFN-stimulated response element (ISRE) containing MxA promoter.; format: functional; settings: 30 µM
[7] = target: T4, Tyrosyl-tRNA synthetase, putative (Trypanosoma cruzi (strain CL Brener)) (UniProt Q4DSP6); experiment: Trypanosoma cruzi tyrosyl tRNA synthetase (TcYRS) _High Tyrosine SOP; format: functional; settings: 30 µM; note: in the data most compounds retested in dose-response had high values
T4 sequence (whole entry): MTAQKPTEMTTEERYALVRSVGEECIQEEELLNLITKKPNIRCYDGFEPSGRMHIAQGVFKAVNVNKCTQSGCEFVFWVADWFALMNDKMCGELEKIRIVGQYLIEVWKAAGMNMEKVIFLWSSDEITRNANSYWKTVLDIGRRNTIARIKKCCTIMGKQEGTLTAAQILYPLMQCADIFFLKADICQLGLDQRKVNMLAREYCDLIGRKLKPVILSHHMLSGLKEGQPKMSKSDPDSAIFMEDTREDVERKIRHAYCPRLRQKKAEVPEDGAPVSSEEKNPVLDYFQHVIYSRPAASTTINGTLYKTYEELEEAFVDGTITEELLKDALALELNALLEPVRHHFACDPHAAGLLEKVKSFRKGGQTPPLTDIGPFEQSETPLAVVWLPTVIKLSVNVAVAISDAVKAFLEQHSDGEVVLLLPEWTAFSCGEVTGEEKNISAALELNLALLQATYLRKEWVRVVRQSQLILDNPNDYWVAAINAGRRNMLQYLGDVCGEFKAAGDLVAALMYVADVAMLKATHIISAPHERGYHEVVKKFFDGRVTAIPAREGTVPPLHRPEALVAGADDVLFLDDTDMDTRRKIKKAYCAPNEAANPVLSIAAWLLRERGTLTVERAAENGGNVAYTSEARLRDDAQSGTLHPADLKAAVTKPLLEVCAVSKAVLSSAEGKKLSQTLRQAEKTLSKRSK

[8] = target: T4, Tyrosyl-tRNA synthetase, putative (Trypanosoma cruzi (strain CL Brener)); experiment: Trypanosoma cruzi tyrosyl tRNA synthetase (TcYRS) SOP; format: functional; settings: 30 µM
[9] = target: Chromo domain-containing protein 1 (Saccharomyces cerevisiae (strain ATCC 204508 / S288c) (Baker's yeast)) (UniProt P32657); experiment: ScCHD-1 Enzyme Inhibition Assay; format: functional; settings: 30 µM; note: in the data most compounds retested in dose-response had high values
Chromo domain-containing protein 1 (Saccharomyces cerevisiae (strain ATCC 204508 / S288c) (Baker's yeast)), sequence (P32657 whole entry, the tested form may be a part): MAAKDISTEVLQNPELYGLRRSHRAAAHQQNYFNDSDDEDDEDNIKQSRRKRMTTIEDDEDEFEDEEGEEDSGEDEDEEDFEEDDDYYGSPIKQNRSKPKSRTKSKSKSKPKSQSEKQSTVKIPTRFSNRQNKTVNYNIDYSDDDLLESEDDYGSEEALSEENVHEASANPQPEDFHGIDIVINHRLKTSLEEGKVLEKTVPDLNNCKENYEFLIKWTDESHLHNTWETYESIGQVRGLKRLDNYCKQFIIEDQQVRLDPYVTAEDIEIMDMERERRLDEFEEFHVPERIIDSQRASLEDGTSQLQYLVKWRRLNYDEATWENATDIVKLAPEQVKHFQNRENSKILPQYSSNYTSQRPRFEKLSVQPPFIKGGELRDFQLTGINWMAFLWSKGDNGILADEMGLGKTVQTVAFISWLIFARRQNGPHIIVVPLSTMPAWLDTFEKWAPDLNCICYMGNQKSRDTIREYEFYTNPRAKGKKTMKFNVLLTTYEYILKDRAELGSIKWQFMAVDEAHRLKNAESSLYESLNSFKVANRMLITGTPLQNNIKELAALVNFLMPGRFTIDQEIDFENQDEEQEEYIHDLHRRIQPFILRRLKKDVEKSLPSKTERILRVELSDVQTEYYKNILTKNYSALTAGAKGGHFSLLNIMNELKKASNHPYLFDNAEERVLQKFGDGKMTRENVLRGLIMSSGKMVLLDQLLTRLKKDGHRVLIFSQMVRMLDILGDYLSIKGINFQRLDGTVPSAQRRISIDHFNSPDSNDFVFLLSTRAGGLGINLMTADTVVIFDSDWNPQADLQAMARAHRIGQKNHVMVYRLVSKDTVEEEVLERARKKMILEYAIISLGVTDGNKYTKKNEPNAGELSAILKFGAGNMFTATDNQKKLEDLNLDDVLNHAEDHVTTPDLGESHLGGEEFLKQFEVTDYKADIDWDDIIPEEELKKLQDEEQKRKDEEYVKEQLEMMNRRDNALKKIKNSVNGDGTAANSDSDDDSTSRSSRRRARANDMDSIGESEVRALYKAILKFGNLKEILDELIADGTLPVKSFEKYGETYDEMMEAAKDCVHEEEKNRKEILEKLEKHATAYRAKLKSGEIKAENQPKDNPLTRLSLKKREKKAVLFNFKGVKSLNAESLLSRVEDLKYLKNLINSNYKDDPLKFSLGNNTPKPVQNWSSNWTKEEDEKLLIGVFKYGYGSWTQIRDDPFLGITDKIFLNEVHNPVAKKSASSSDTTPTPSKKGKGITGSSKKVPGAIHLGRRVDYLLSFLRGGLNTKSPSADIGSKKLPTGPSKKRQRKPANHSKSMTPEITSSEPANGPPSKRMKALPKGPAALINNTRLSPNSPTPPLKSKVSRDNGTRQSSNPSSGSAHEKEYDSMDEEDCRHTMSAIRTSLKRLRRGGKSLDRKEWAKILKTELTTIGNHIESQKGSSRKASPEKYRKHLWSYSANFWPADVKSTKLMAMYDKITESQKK

Protein translocase subunit SecA (Escherichia coli (strain K12)), sequence (P10408 whole entry): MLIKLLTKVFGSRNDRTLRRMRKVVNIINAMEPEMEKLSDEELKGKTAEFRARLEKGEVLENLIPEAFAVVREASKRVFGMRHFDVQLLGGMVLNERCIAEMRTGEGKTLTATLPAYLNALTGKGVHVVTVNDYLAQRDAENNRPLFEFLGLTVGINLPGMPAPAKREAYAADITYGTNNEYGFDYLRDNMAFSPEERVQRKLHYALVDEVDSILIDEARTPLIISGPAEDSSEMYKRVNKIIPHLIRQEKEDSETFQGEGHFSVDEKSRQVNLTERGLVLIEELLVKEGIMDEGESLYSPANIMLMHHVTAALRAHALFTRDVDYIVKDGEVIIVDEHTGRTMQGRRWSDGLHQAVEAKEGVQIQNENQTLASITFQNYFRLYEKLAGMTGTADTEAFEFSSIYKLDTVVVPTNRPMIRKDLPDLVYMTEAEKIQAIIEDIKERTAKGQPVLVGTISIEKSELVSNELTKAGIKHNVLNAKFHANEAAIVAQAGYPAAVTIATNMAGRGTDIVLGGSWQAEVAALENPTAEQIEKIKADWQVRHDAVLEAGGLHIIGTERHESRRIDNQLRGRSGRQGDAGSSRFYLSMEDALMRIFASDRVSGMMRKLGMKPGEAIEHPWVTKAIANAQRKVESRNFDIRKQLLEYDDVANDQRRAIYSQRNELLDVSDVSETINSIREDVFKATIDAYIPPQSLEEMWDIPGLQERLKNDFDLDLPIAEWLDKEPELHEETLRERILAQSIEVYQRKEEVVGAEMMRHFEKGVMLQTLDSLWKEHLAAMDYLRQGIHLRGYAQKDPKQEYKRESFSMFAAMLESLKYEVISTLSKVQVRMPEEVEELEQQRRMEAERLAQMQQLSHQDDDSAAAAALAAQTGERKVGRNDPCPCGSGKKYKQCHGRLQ
Sialic acid-binding Ig-like lectin 9 (Homo sapiens), sequence (Q9Y336 whole entry): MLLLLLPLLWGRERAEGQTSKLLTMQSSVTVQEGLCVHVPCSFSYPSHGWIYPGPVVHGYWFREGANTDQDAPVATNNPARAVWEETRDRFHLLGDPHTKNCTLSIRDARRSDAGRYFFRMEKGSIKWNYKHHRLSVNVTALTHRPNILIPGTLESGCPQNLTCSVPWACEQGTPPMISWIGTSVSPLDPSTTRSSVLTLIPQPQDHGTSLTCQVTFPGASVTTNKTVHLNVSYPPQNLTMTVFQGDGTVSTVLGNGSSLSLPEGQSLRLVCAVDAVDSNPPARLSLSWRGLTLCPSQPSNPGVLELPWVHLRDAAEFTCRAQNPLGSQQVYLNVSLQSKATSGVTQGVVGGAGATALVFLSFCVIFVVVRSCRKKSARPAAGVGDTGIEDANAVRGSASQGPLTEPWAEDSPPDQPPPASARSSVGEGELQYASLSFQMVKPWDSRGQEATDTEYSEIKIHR

| SMILES | Percent Effect [1] [%] | Percent Effect [2] [%] | Percent Effect [3] [%] | Percent Effect [4] [%] | Percent Effect (Trypanosoma cruzi) [%] | Percent Effect [5] [%] | Percent Effect [6] [%] | Percent Effect (Homo sapiens) [%] | Percent Effect [7] [%] | Percent Effect [8] [%] | Percent Effect [9] [%] |
| --- | --- | --- | --- | --- | --- | --- | --- | --- | --- | --- | --- |
| CCC(=O)N1CCN(Cc2cc(-c3ccncc3)nn2C)CC1 | -5.35 | -6.76 | 12.8 | 5.24 | -3.56 | -1.62 | 5.77 | -3.21 | 4.3 | -1.3 | -2.41 |
| Cc1cc(CN2CCN(C(=O)NC(C)Cn3ccnc3)CC2)no1 (configuration not stated) | -1.68 | 5.26 | 3.31 | 7.81 | 3.38 | 1.53 | -4.18 | 9.94 | 3.43 | 7.32 | -4.96 |
| Cc1nn(C)c(Cl)c1C1CCCN1CC(=O)NCc1ccccn1 (configuration not stated) | -0.227 | 1.27 | 8.81 | -1.21 | 0.513 | -0.215 | 12.2 | 22.5 | 4.17 | 10.1 | 3 |
| Cc1cc(C)nc(NC(=O)C(C)Oc2ccc3c(c2)OCO3)n1 (configuration not stated) | -1.24 | 5.2 | -2.31 | 4.95 | 5.21 | 0 | 19.6 | 5.23 | 8.6 | 18.5 | -2.76 |
| CCc1ncncc1C(=O)N1CCN(Cc2c(C)noc2C)CC1 | -5.8 | 13.2 | -4.4 | 4.23 | 2.89 | 0.36 | 3.98 | -0.539 | 7.39 | 16.1 | -0.381 |
| COc1cccc(S(=O)(=O)NC2CNC(=O)C2)c1 (configuration not stated) | -6 | 2.74 | 3.51 | 9.97 | 6.66 | -1.36 | 2.31 | -0.016 | 4.3 | 12.5 | -5.21 |
| CC(Sc1nnnn1C1CCOCC1)C(=O)NC1CCCCC1 (configuration not stated) | -6.54 | 2.67 | -2.78 | 37.4 | 3.21 | 3.65 | 13.8 | 24.9 | 7.1 | 16.1 | -4.98 |
| Cc1cccc(CN2CCc3ncnc(N4CCOCC4)c3CC2)n1 | -4.12 | -5.48 | 1.75 | -1.38 | -1.39 | 3.59 | 4.2 | 20.4 | -1.04 | 1.24 | -0.552 |
| Cc1csc2c(N3CCC(NCCCc4ccncc4)CC3)ncnc12 | -0.362 | 2.6 | 5.76 | 17.7 | -1.08 | -1.38 | 6.49 | -3.09 | 7.53 | 11.1 | -2.5 |
| Cc1cccc(C(=O)NC2CCN(c3cnn(C)c3)C2=O)n1 (configuration not stated) | -4.94 | 16.2 | -3.39 | 24.3 | 7.33 | 23.6 | 9.36 | -7.64 | 3.23 | 13.6 | -10.2 |
| CCc1nnc2n1CCN(C(=O)c1ccc(C(F)(F)F)nc1C)C2 | -6.11 | 20.2 | -4.83 | 14.3 | 5.95 | -6.08 | 9.09 | -2.36 | 2.46 | 16.5 | -8.19 |
| O=C(C1CCOCC1)N1CCC2(CC1)CC(Oc1ccccc1)CO2 (configuration not stated) | 0.293 | 8.22 | -6.45 | 5.89 | 0.595 | -5.59 | 7.28 | 14.1 | 6.25 | 16.1 | -0.343 |
| CCC(=O)N1CCCC1c1nccnc1Nc1ncccn1 (configuration not stated) | 0.559 | -6.76 | 18.4 | 0.16 | -2.57 | -0.232 | -6.24 | -9.16 | 1.07 | -3.9 | -6.85 |
| Cc1nc2cc(C(=O)N3CCCC(n4cncn4)C3)ccc2n1C (configuration not stated) | -4.14 | 5.41 | -2.29 | 11.4 | 9.75 | -0.924 | -5.21 | 0.593 | 3.96 | 13.4 | -2.87 |
| CCCc1nnsc1C(=O)NCC1CCN(c2ccccn2)CC1 | -0.329 | 11 | -5.48 | 2.44 | 4.5 | 11.8 | 21.3 | 25.2 | 5.38 | 20 | -6.53 |
| CC(C)CS(=O)(=O)N1C[C@H]2C[C@H](C(=O)NCc3ccccc3)[C@@H](C1)O2 | 1.12 | 9.33 | 4.22 | -2.68 | -10 | 0.88 | 13.3 | 2.72 | 3.17 | 2.56 | -5.74 |
| O=C1CC(c2cccs2)c2snc(C(=O)O)c2N1 (configuration not stated) | -2.26 | 4.17 | -2.53 | 8.18 | 4.76 | 3.09 | 2.63 | 1.26 | 2.1 | 5.13 | -3.46 |
| CC(O)CN1CCN(C(=O)CN(C)c2cnccn2)CC1 (configuration not stated) | 3.16 | 5.41 | -4.8 | 6.58 | -2.12 | -70 | 16.6 | 5.3 | 3.7 | 4.88 | -5.99 |
| COCC1CC2(CCN(C(=O)c3cccc(C)c3)CC2)CO1 (configuration not stated) | -0.162 | 5.2 | 3.05 | 6.28 | -1.68 | -1.94 | 1.74 | -8.87 | -3.17 | -3.85 | -5.05 |
| Cc1cc(C(=O)N2C[C@@H]3COC[C@]3(c3nnc(C4CC4)o3)C2)on1 | -4.61 | 13.3 | -3.2 | -0.841 | 1.16 | -46.4 | 7.52 | -5.46 | -5.21 | 5 | -9 |
| CC(C)n1c(C2CCCN(Cc3ccnn3C)C2)nc2ccccc21 (configuration not stated) | -5.27 | 5.33 | 6.84 | 4.6 | 6.5 | -1.63 | 6.78 | 18.1 | 2.13 | 14.1 | -3.27 |
| O=C1NC(c2ccccc2)=N[C@@]12CC[C@@H]1CN(CC3CCOCC3)C[C@@H]12 | -1.53 | 0 | 5.75 | -1.86 | -1.54 | -48.6 | 0.684 | -0.209 | -27.1 | -5 | -1.93 |
